Results from PubChem BioAssay AID1224817 (Yan Lab, Georgia Cancer Center, Augusta University, 2016).
Among all 2,000 compounds or so, about 25 (1%) were called active.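 The calls were made as follows: active = log2 luciferase ratio at or below -0.5849, meaning signal at two thirds of solvent-only control or lower; inactive = the rest.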 Shown is part of a subset that was picked to be rich in actives.

assay: inhibitors of EIF4E gene expression, primary screen, cell-based, HT1080, luciferase reporter (AID 1224817); conditions: HT1080 EIF4E-luc2 knock-in reporter, 16 h, at 2.5 µM, active compounds read low;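 also: luciferase reports endogenous eIF4E expression since it is co-expressed from the native EIF4E locus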

log2 luciferase activity ratio, active:
COc1cccc2c1C(CO)N1C(C#N)C3CC(C(=O)O)C(C1C2)N3C (stereo unspecified) -1.55
O=C(O)CC1(C(=O)O)CCCCC1 -0.621
CN(C)c1ccc2nc3c(C(=O)O)cc(=O)c(O)c-3oc2c1 -2.21
C=C1C(=O)OC2C1C(OC(=O)/C(C)=C/C)CC(O)(CCl)C1C(OC(C)=O)C=C(C)C21O (stereo unspecified) -1.14
COc1ccc(CCN(C)CCCC(C#N)(c2ccc(OC)c(OC)c2)C(C)C)cc1OC (stereo unspecified) -0.662
CCOc1ccc2c(ccc(/C=C\c3cc(C)c4cccnc4c3O)[n+]2C)c1 -0.823

log2 luciferase activity ratio, inactive:
C[n+]1cccc(/C=C/c2ccc3cccc(O)c3n2)c1 0.721
O=C(O)C1CC[N-]CC1.O=C(O)C1CC[N-]CC1.[NH2-].[NH2-].[Pt+4] 0.578
N=C(N)c1ccc(/C=C/c2ccc(C(=N)N)cc2)cc1 -0.247
NC1(C(=O)NC2(C(=O)O)CCCC2)CCCC1 0.0359
CC12CCC3c4ccc(O)cc4CCC3C1C/C(=N\O)C2O (stereo unspecified) -0.14
NC(=O)N/N=C1/CCC(O)CC1CC(=O)O (stereo unspecified) -0.0076
Ic1ccc2c(c1)N(c1ccccc1)c1cc(N=c3ccc4nc5ccc(I)cc5n(-c5ccccc5)c-4c3)ccc1N2 0.338
CN(C)CCC(=O)[C@@]1(O)CC[C@H]2[C@@H]3CC=C4C[C@@H](O)CC[C@]4(C)[C@H]3CC[C@@]21C 0.263
COc1ccc2c3c(ccc2c1)NC(C(=O)O)CC3 (stereo unspecified) 1.85
O=C(O)c1nn(-c2ccc(Cl)cc2)c2c1C(=O)c1ccccc1C2=O 0.061
CC(C)(C)c1cc(Br)c(O)c(CN(Cc2cc(C(C)(C)C)cc(Br)c2O)C2CCCCC2)c1 0.147
N#CC[N+]1(Cc2ccccn2)CCCC1 -0.0477
O=C(O)CSCC(=O)c1ccccc1 -0.355
O=C(O)c1cccc(CN2CCCCC2)c1 0.0092
O=C1c2ccccc2C(=O)N1CCCSc1ccccc1 0.412
CC(C)CCC[C@@H](C)[C@H]1CC[C@H]2[C@@H]3CC[C@H]4C[C@H](N)CC[C@]4(C)[C@H]3CC[C@]12C 0.0721
CS(=O)(=O)Nc1ccc(Nc2c3ccccc3nc3ccccc23)cc1 0.308
CC(C)(C)c1ccc(CN2CCN(C(c3ccccc3)c3ccc(Cl)cc3)CC2)cc1 (stereo unspecified) -0.0054
CC(C)(CC(=O)Nc1ccccc1)C(=O)O -0.26
Nc1ccc(S(=O)(=O)NCCS(=O)(=O)O)cc1 -0.13
C=C[C@]1(C)C[C@@H](OC(=O)CO)[C@@]2(C)[C@H](C)CC[C@]3(CCC(=O)[C@H]32)[C@@H](C)[C@@H]1O 0.127
CC(=O)Nc1ccc(-c2cc(C(=O)O)c3cc4ccccc4cc3n2)cc1 0.356
N=C(CC(=O)Nc1ccccn1)c1ccccc1 0.825
OC(Cc1cccnc1)(c1ccccc1)c1ccccc1 -0.0482
O=C(O)CC(C(=O)O)c1ccccc1[N+](=O)[O-] (stereo unspecified) -0.346
Cc1cc(N)c2cc(OCCOc3ccc4nc(C)cc(N)c4c3)ccc2n1 -0.0306
NC(N)=NC(N)=Nc1c(F)c(F)c(F)c(F)c1F 0.115
Cc1c2cccc(Sc3ccccc3)c2c2c3c(cccc13)[S+](c1ccccc1)C2 (stereo unspecified) 0.38
NC(CC(=O)O)(Cc1ccccc1)C(=O)O (stereo unspecified) -0.129
CC(C)Cn1cnc2c(SCc3ccc(Cl)cc3Cl)nc(N)nc21 0.484
Cc1[nH]n(-c2ccc(S(=O)(=O)O)cc2)c(=O)c1N=Nc1ccccc1 0.391
CC1CCCC(CC(=O)O)(CC(=O)O)C1 (stereo unspecified) 0.274
CC(=O)[C@H]1CC[C@@H]2[C@]1(C)CC=C1[C@]23C=C[C@]2(C[C@@H](O)CC[C@]12C)C(C(=O)O)C3C(=O)O (stereo partly specified) -0.137
OC(Cc1ccccc1)(Cc1ccccc1)c1ccccc1 -0.0177
C[N+]1(CCC(=O)c2ccccc2)CCC2CCC(C2)C1 (stereo unspecified) 0.0296
OC1C(O)C(O)C(O)C(O)C1O (stereo unspecified) -0.102
CC(C)(N=NC(C)(C)C1=NCCN1)C1=NCCN1 -0.215
CC1CC(C)CN(S(=O)(=O)c2cc(Cl)c(Oc3ccc([N+](=O)[O-])cc3Cl)c(Cl)c2)C1 (stereo unspecified) 0.55
Oc1ccc2ccccc2c1CN(Cc1c(O)ccc2ccccc12)C1CCCCC1 -0.018
CC(=O)NC1CONC1=O (stereo unspecified) -0.303
NCC(=O)C(O)C(O)C(O)CO (stereo unspecified) 0.229
O=[N+]([O-])c1nccn1CC(O)CN1CCCCC1 (stereo unspecified) 0.364
O=C1c2cccc(O)c2C(=O)c2c(OC3OC(CO)C(O)C(O)C3O)cccc21 (stereo unspecified) -0.141
O=C(O)CNC(=O)c1ccccc1O 0.226
Cn1c([N+](=O)[O-])cnc1CN1CCN(CCO)CC1 0.268
C=C1C(=O)OC2CC(C)C3(O)CCC(=O)C3(C)CC12 (stereo unspecified) -0.237
O=C(O)[C@H](c1ccccc1)[C@@H](C(=O)O)c1ccccc1 -0.0929
O=C(O)/C=C\C(=O)Nc1ccccn1 0.0837
CN(C)Cc1ccc(O)c(CN(C)C)n1 -0.0218
N=C(N)SCCN1CCCCC1 0.0135
Oc1ccc(-c2nc(-c3cccnc3)c(-c3ccc(F)cc3)[nH]2)cc1 -0.338
Cn1c(=S)c2[nH]c(SCCCc3ccccc3)nc2n(C)c1=O 0.0675
Nc1nccc(Nc2ccc(S(N)(=O)=O)cc2)n1 -0.103
O=C(O)C/C=C/CC(=O)O -0.0603
c1ccc2cc(-c3cc(-c4cc(-c5ccc6ccccc6c5)on4)no3)ccc2c1 0.0163
Clc1ccc2c(NCCNC3CCCCC3)ccnc2c1 -0.0725
C/C(=N\[N+](C)(C)C)c1ccc(C)c(C)c1 -0.284
Cc1cc(N2CCCCC2)nc2ccc(Cc3ccc4nc(N5CCCCC5)cc(C)c4c3)cc12 0.559
CN(C)CCCN=c1c2ccccc2n(C)c2[nH]c(=O)n(C)c(=O)c12 -0.0932
CSc1nc(C)cc(Nc2ccc(O)c(CN3CCOCC3)c2)n1 0.0575
NNC(=O)CS(=O)(=O)Nc1ncccn1 -0.266
CN1CCN(c2nc3c(c(=O)n(C)c(=O)n3C)n2C)CC1 -0.0962
N=c1ncn(C/C=C/c2ccccc2)c2nc[nH]c12 0.287
NCc1ccc(C(=O)O)cc1 0.304
CC(C)=CCNc1ncnc2c1c(C#N)cn2C1OC(CO)C(O)C1O (stereo unspecified) -0.135
COC(=O)[C@@]12OC[C@]34[C@H]([C@@H](O)[C@@H]1O)[C@@]1(C)C=C(OC5OC(CO)C(O)C(O)C5O)C(=O)[C@@H](C)[C@@H]1C[C@H]3OC(=O)[C@H](OC(=O)/C=C(\C)C(C)C)[C@@H]24 (stereo partly specified) 0.215
Cc1ccc(S(=O)(=O)OCC(=O)O)cc1 0.01
Nc1nc2c(c(=O)[nH]1)NC(CCNc1ccc(C(=O)O)cc1)CN2 (stereo unspecified) -0.0715
NNC(=O)Cc1cccnc1 0.269
NC(Cc1c[nH]c2ccc([N+](=O)[O-])cc12)C(=O)O (stereo unspecified) 0.208
O=C(O)C1Cc2c([nH]c3ccccc23)C(CCCCO)N1 (stereo unspecified) -0.0145
CC1=CC(C2/C(=N/O)C=C(C)CC2(C)C)C(O)C(C)(C)C1 (stereo unspecified) -0.118
O=C(O)C1C(C(=O)O)C2C(=O)C=CC1N2Cc1ccccc1 (stereo unspecified) 0.0328
O=C(O)[C@@H]1[C@H](C(=O)O)[C@H](C(=O)O)C[C@@H]1C(=O)O -0.306
Oc1ccc(Cc2nccc3cc(O)c(O)cc23)cc1O -0.044
CNC(c1ccncc1)C(NC)c1ccncc1 (stereo unspecified) 0.0459
OCCNc1ncnc2c1ncn2C1OC(CO)C(O)C1O (stereo unspecified) -0.0424
Nc1ccc2[nH]cc(CCC(=O)O)c2c1 -0.0435
Oc1c(C(O)(c2ccccc2)c2ccc3ccccc3c2O)ccc2ccccc12 0.313
CCCNc1ncnc2[nH]ncc12 -0.531
Cn1cc(NC(=O)c2cc(NC(=O)c3cc(NC=O)cn3C)cn2C)cc1C(=O)NCCC(=N)N -0.0884
COc1ccc2c(c1)O[C@H]1c3ccc(O)cc3OC[C@@H]21 0.161
O=C1c2cccc([N+](=O)[O-])c2C(=O)N1c1ncn[nH]1 -0.0931
Cc1nc(CN2CCCCC2)c(O)c(=O)[nH]1 -0.0244
CC(C)(C)CC(C)(C)c1cc(O)c(O)c(CN2CCCCC2)c1 -0.183
O=C(O)CCn1cnc2c(=S)nc[nH]c21 -0.179
O=C1C(Cl)=C(Sc2nnc3c4ccccc4c4ccccc4c3n2)C(=O)c2ccccc21 0.552
O=C1COC(c2ccccc2O)=NN1CCCN1CCCC1 0.0493
Fc1cccc(Cl)c1/C=N\N=C1c2ccccc2-c2ccccc21 -0.123
O=S1(=O)OC(c2ccc(O)cc2)(c2ccc(O)cc2)c2ccccc21 0.424
